# Reference: PubChem BioAssay (NCATS)
# Inconclusive results are not listed. A call without a number means that no potency is given here. Active and inactive are the calls of the source. Calls come from the whole dose curve; as a rule, active = well fitted curve in the direction sought with a large enough effect; inconclusive = small, poorly fitted or top-dose-only effect, or another doubt; inactive = no such curve, though single readings can be large; an effect the other way counts as inactive or inconclusive.
# Legend:
# [1] = molecular target: Arylsulfatase A (Homo sapiens) (UniProt P15289); test: qHTS screen for enhancers of Arylsulfatase A (ASA1): LOPAC Validation Assay (AID 720538)
# In short: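 Read-out: fluorescence at Ex=525/Em=598 nm after 1N NaOH final stop. Patient fibroblasts carrying ASA-I179S had 48h compound exposure, then 14h room-temperature pNCS hydrolysis (0.5mM final) in lysis buffer. Signal increase = enhanced activity.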
# [2] = qHTS for differential inhibitors of proliferation of Plasmodium falciparum line D10 (AID 1877);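 note: potency is the fitted concentration of half-maximal effect; parasites grown with compound for 72 h before DNA staining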
# [3] = molecular target: Phospholipid hydroperoxide glutathione peroxidase GPX4 (Homo sapiens) (UniProt P36969); test: Primary qHTS Assay for Inhibitors of Recombinant Selenoprotein Glutathione Peroxidase 4 (GPX4) (AID 1845192); note: nearly all actives have a fitted effect of over 65% in size
# In short: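 GR-coupled readout: 100 nM GR, 1 mM GSH, 0.5 mM NADPH; NADPH fluorescence (ex 340/em 450 nm) read at t=0 and after 15 min RT. GPX4 200 nM, preincubated 30 min with compound; substrate 0.5 mM CHP.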
# [4] = molecular target: Cytochrome P450 2C9 (Homo sapiens) (UniProt P11712); test: qHTS Assay for Inhibitors and Substrates of Cytochrome P450 2C9 (AID 883); note: potency is the fitted concentration of half-maximal effect; nearly all actives have a fitted effect of over 60% in size
# In short: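 Human CYP2C9 (10nM) hydroxylated Luciferin-H (100uM, at its KM) to luciferin in 25mM KPO4. Compound was preincubated 10 min at 37C, then NADPH regeneration started a 60 min reaction at 37C. Luminescence was read after detection reagent, normalized to 57uM sulphaphenazole.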
# [5] = molecular target: Cytochrome P450 2C19 (Homo sapiens) (UniProt P33261); test: qHTS Assay for Inhibitors and Substrates of Cytochrome P450 2C19 (AID 899); note: potency is the fitted concentration of half-maximal effect; nearly all actives have a fitted effect of over 60% in size
# In short: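 Human CYP2C19 (5nM) with Luciferin-H EGE at 10uM (its KM) in 50mM KPO4 was preincubated with compound for 10 min at 37C. NADPH regeneration started a 60 min 37C reaction. Luciferin was read by luminescence, normalized to 57uM ketoconazole.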
# [6] = qHTS Assay for Identification of Small Molecule Antagonists for Thrombopoietin (TPO) Signaling Pathway (AID 918); conditions: TPO-dependent cell signaling reporter, antagonist mode; note: potency is the fitted concentration of half-maximal effect; nearly all actives have a fitted effect of over 60% in size
# In short: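 Ba/F3 (murine, hTPO-R, GPIIb-luc reporter); overnight IL-3 withdrawal; cpd + TPO 26 pM final (EC50); 24 h 37 C/5% CO2; Steadylite luminescence after 10 min RT.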
# [7] = High Content Imaging Cell-Based qHTS for Inhibitors of the mTORC1 Signaling Pathway in MEF (Tsc2-/-, p53-/-) Cells (AID 2666);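 note: percent of cells scored positive for phospho-rpS6 Ser235/236 immunostaining by imaging; potency is the fitted concentration of half-maximal effect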
# In short: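 Read-out: % positive cells per well, with thresholds from highest- and lowest-signal wells, based on phospho-rpS6 (Ser235/236) intensity normalized to Hoechst nuclear stain. Cells: Tsc2-/-, p53-/- MEFs carrying empty vector; compound 24 hrs, 37 degree Celsius.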
# [8] = High Content Imaging Cell-Based qHTS for Inhibitors of the mTORC1 Signaling Pathway in MEF Cells (AID 2667); note: potency is the fitted concentration of half-maximal effect
# In short: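 MEF (Tsc2-/-, p53-/-, WT Tsc2 re-expressed); cpd 24 h, 37 °C; PFA fix; Alexa-488 anti-p-rpS6 Ser235/236, PI, Hoechst; IN Cell imaging; Hoechst/Alexa-488 intensity ratio; % active cells, thresholds set from rapamycin and DMSO wells.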
# [9] = Cytometry Cell-Based qHTS for Inhibitors of the mTORC1 Signaling Pathway in MEF cells (AID 2668); note: potency is the fitted concentration of half-maximal effect
# In short: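 Read-out: phospho-rpS6 Ser235/236 immunofluorescence normalized to propidium iodide intensity, scored as % active cells against a rapamycin (7.5 nM) threshold. Cells: Tsc2-/-, p53-/- MEFs stably expressing WT Tsc2, compound-treated 24 hrs at 37 degree Celsius.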
# [10] = qHTS for compounds that reverse cellular toxicity of Amyloid beta (A-beta) peptide in yeast: LOPAC Validation Assay (AID 720559)
# In short: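 OD600 growth readout after 48 hr at 30 C; A-beta-toxic yeast plus pinned compounds in medium. Normalization: DMSO = negative, equimolar FeCl3 + clioquinol = positive.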
# [11] = molecular target: Cytochrome P450 2C9 (Homo sapiens) (UniProt P11712); test: qHTS for inhibitors of CYP2C9 against the NCATS DSHEA and TCM libraries (AID 1919973);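 note: luminogenic pro-luciferin CYP2C9 substrate turned into luciferin with NADPH regeneration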
# In short: (§1)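 Read-out is luminescence after P450-Glo detection (30 min, RT). Before that: 15 min compound–enzyme preincubation, then 30-45 min reaction with 1x NADPH regeneration solution, substrate concentration isoform-specific.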
# [12] = molecular target: Cytochrome P450 2C19 (Homo sapiens) (UniProt P33261); test: qHTS for inhibitors of CYP2C19 against the NCATS DSHEA and TCM libraries (AID 1919974);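 note: luminescence from luciferin released by CYP2C19 oxidation of a pro-luciferin substrate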
# In short: as §1
# [13] = molecular target: ATP-dependent 6-phosphofructokinase (Trypanosoma brucei brucei) (UniProt O15648); test: qHTS Assay to Find Inhibitors of T. brucei phosphofructokinase: hit validation (AID 492961);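 note: luminescence reports ADP formed as PFK phosphorylates fructose-6-phosphate with ATP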
# In short: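 PFK 1.25 nM, F6P 0.5 mM, ATP 0.1 mM, MgCl2 5 mM, 0.1 M TEA pH 8.0, Tween20 0.01%, BSA 0.1%; 45 min RT. ADP-Glo two-step detection, luminescence. qHTS titration; curve fitting with curve-class categorization.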
# AS120 = test: qHTS profiling for inhibitors of Plasmodium falciparum proliferation (AID 504749); note: nearly all actives have a fitted effect of over 60% in size; conditions: P. falciparum in erythrocytes, SYBR Green DNA, 72 h; series mostly up to 28.7 µM
# In short: (§2)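 Parasite proliferation within erythrocytes, 72 h exposure. Endpoint: SYBR Green I fluorescence after overnight lysis at room temperature. Controls: 0.29 uM artemisinin, DMSO.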
# ATS189 = test: as above; conditions: P. falciparum in erythrocytes, SYBR Green DNA, 72 h; series mostly up to 28.7 µM
# In short: as §2
# CP192 = test: as above; conditions: P. falciparum in erythrocytes, SYBR Green DNA, 72 h; series mostly up to 28.7 µM
# In short: as §2
# CP203 = test: as above; conditions: P. falciparum in erythrocytes, SYBR Green DNA, 72 h; series mostly up to 28.7 µM
# In short: as §2
# CP247 = test: as above; conditions: P. falciparum in erythrocytes, SYBR Green DNA, 72 h; series mostly up to 28.7 µM
# In short: as §2
# PC49 = test: as above; conditions: P. falciparum in erythrocytes, SYBR Green DNA, 72 h; series mostly up to 28.7 µM
# In short: as §2
# TAB113 = test: as above; conditions: P. falciparum in erythrocytes, SYBR Green DNA, 72 h; series mostly up to 28.7 µM
# In short: as §2
# Sequence of Cytochrome P450 2C19 (Homo sapiens) (P33261 whole entry, looked up): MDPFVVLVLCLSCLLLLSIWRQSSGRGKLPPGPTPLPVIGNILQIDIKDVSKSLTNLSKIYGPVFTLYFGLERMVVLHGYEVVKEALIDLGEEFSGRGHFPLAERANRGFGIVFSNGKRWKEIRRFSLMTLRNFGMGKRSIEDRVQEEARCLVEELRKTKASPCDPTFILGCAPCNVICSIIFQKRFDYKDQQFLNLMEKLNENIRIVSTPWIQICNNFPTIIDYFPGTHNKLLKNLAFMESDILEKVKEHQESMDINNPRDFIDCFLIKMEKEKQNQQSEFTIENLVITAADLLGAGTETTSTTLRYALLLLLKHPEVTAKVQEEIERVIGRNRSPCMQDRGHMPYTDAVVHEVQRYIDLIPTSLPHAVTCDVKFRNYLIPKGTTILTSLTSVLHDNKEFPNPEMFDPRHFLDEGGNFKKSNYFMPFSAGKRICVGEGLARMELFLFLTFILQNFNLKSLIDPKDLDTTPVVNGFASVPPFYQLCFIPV
# Sequence of Cytochrome P450 2C9 (Homo sapiens) (P11712 whole entry, looked up, canonical isoform): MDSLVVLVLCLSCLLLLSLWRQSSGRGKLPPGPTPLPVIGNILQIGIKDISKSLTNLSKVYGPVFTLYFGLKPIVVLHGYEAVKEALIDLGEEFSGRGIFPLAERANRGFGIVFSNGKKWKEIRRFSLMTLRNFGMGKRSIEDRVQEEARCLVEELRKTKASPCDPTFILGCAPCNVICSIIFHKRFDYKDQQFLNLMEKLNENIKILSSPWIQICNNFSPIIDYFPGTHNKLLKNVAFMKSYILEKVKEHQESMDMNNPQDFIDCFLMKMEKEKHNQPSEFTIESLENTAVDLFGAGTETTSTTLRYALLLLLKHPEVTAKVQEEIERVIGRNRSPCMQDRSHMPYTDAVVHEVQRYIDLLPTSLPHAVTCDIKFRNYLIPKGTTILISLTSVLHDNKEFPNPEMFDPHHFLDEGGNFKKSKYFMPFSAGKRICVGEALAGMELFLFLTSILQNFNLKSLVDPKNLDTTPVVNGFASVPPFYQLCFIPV
# Sequence of Arylsulfatase A (Homo sapiens) (P15289 whole entry, looked up): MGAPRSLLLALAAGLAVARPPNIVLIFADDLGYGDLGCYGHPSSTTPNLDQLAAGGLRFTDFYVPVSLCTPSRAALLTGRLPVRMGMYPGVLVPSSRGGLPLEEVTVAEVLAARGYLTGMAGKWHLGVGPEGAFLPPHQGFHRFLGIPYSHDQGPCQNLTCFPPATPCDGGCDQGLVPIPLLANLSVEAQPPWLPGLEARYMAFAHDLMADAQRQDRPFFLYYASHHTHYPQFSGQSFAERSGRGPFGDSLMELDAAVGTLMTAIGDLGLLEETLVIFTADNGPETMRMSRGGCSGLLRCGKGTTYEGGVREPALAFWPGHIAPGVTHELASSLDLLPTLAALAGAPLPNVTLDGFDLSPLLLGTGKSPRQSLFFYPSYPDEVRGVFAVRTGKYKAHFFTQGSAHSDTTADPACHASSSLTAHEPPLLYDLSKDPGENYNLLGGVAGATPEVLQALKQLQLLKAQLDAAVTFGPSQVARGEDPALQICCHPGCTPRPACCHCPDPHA
# Sequence of Phospholipid hydroperoxide glutathione peroxidase GPX4 (Homo sapiens) (P36969 whole entry, looked up): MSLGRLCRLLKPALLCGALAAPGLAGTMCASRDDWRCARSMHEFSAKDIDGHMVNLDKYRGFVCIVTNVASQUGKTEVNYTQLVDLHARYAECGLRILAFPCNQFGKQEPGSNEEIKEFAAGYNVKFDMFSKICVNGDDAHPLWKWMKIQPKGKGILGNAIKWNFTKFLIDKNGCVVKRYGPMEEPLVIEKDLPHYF
# Sequence of ATP-dependent 6-phosphofructokinase (Trypanosoma brucei brucei) (O15648 whole entry, looked up): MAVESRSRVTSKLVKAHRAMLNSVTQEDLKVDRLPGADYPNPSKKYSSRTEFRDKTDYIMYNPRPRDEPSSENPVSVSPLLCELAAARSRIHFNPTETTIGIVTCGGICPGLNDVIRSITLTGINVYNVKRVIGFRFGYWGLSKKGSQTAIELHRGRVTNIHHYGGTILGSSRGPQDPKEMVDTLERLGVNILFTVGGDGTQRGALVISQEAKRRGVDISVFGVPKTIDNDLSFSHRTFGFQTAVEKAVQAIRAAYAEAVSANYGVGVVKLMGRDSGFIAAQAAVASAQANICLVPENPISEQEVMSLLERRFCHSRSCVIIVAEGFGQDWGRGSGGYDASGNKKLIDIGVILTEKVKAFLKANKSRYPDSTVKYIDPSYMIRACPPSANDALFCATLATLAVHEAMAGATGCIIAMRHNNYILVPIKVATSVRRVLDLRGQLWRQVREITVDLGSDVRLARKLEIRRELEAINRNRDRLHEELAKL
compound,measurement,setting,value
COc1cc(OC)c(/C=C2/C(=O)Nc3ccccc32)c(OC)c1,outcome,[1],inactive
CN1C[C@H](C(=O)N[C@]2(C)O[C@@]3(O)C4CCCN4C(=O)[C@H](Cc4ccccc4)N3C2=O)C[C@@H]2c3cccc4[nH]cc(c34)C[C@H]21 (stereo not given in full),Potency,[2],4.47 µM (active)
CN1[C@@H]2CC(O)C[C@H]1[C@@H]1O[C@@H]12 (stereo not given in full),Potency,[3],inactive
S=C(S)N1CCCC1,Potency,[4],2 µM (active)
same,Potency,[5],3.98 µM (active)
same,Potency,[6],3.98 µM (active)
same,Potency,[7],2.61 µM (active)
same,Potency,[8],2.93 µM (active)
same,Potency,[9],4.65 µM (active)
same,outcome,[10],inactive
O=S(=O)(O)O,Potency,[11],inactive
same,Potency,[12],inactive
C[C@]12CC[C@H]3[C@@H](CCC4=CC(=O)CC[C@@]43C)[C@@H]1CC[C@@H]2O,Potency,[13],inactive
same,Potency,AS120,inactive
same,Potency,ATS189,inactive
same,Potency,CP192,inactive
same,Potency,CP203,inactive
same,Potency,CP247,inactive
same,Potency,PC49,inactive
same,Potency,TAB113,inactive
